According to PubChem BioAssay AID2073 (Sanford-Burnham Center for Chemical Genomics, 2009):
Values joined by “and” are separate entries in the source; they are usually repeats but may differ in a detail not shown here. Identical values can stand only once. About 570 (0.2%) of roughly 290,000 compounds were called active. Roughly 1% stayed inconclusive and do not appear here. The sample holds actives, similar compounds and a random draw of the others, so the mix is not that of the screen. No stated cut-off is given here; in the data, active means inhibition mostly above about 51% (no sharp cut-off); inconclusive means no clear call, values can overlap the other calls; inactive means mostly below about 53%.

Target: Voltage-dependent N-type calcium channel subunit alpha-1B (Homo sapiens) (UniProt Q00975)
Sequence (Q00975 whole entry, looked up): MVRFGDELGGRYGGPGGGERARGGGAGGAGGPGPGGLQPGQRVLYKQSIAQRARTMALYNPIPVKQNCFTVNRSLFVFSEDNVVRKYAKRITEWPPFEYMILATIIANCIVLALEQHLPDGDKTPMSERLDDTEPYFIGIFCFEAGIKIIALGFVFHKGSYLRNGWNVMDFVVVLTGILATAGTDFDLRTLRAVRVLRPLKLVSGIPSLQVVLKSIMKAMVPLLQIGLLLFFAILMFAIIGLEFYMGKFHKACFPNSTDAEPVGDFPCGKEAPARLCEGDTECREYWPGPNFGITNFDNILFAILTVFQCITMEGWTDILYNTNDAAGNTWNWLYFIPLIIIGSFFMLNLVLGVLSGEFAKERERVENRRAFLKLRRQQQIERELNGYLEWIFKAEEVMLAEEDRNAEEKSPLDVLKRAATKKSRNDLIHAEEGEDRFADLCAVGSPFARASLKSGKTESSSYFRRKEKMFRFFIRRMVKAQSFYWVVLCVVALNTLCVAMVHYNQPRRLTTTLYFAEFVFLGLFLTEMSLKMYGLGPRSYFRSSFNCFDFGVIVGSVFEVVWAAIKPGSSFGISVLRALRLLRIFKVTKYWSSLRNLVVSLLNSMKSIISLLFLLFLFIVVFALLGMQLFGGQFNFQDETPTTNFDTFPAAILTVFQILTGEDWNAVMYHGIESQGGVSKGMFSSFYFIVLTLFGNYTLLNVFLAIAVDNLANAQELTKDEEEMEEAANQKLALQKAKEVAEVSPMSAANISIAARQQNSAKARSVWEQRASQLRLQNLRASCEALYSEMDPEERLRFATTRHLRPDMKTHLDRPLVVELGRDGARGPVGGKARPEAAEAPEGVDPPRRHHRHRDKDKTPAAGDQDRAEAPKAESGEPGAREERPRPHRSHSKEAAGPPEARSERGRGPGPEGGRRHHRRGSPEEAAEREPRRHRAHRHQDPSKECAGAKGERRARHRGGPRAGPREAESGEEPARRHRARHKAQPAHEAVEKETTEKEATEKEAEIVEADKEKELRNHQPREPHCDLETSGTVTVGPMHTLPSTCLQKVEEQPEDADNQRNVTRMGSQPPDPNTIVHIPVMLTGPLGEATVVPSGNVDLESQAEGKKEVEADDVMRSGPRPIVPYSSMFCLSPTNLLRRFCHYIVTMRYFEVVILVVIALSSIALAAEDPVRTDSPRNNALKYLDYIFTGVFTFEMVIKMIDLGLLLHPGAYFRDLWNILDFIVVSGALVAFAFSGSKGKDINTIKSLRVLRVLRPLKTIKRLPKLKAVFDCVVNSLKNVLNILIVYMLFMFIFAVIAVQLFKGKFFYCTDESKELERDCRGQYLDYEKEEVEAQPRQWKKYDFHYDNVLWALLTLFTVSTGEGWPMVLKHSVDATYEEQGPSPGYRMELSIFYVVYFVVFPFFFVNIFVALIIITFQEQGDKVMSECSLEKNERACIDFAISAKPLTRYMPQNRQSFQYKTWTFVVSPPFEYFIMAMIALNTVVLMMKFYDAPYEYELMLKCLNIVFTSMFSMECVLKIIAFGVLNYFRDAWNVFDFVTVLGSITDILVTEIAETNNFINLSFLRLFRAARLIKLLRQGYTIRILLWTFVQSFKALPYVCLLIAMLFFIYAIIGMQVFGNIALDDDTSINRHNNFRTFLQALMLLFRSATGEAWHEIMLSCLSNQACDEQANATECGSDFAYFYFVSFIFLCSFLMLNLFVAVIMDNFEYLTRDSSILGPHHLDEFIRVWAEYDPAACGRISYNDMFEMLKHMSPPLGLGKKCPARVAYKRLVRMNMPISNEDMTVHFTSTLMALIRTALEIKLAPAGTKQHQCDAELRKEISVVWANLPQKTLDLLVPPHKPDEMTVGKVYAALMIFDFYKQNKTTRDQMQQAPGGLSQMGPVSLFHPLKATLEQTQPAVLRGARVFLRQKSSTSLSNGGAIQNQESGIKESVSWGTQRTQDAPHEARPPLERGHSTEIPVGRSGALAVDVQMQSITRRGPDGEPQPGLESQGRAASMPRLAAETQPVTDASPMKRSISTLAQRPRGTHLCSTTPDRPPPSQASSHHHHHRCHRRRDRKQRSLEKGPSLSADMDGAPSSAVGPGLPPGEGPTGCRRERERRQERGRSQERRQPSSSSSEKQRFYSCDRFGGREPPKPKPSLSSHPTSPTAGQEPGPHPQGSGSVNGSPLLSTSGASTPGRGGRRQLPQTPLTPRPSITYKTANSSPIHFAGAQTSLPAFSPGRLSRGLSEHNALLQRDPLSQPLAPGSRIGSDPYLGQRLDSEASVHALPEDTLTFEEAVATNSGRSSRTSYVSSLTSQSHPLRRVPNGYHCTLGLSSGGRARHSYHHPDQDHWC
Experiment: inhibitors of Mint1-CaV2.2 protein interaction, biochemical, HTRF (AID 2073)
Conditions: at 20 µM, stronger effect = higher value
[1] = measured here: average of repeat tests

Row | Structure (SMILES) | inhibition | inhibition [1]
1 | O=C(CSc1nc2scc(-c3ccco3)c2c(=O)n1-c1ccccc1)NCC1CCCO1 (centres undefined) | 55% (active) | –
2 | NC(=O)c1ccccc1NC(=O)CN1CCOCC1 | -0.5% (inactive) | –
3 | CCOC(=O)c1cn2nc(Oc3cccc(F)c3)ccc2n1 | 4.6% (inactive) | –
4 | COc1cc2c(cc1NC(=O)C(C)N1CCN(S(=O)(=O)c3ccc(C)c(C)c3)CC1)oc1ccccc12 (centres undefined) | 12.7% (inactive) | –
5 | C(=C\c1nc2ccccc2[nH]1)/c1ccccc1 | 5.8% (inactive) | –
6 | CSc1nc(-c2ccc(C)cc2)[nH]c1S(=O)(=O)c1ccccc1 | -18.4% (inactive) | –
7 | N/C(Cc1cccc2ccccc12)=N\OC(=O)c1ccc(Br)o1 | 56.5% (active) | –
8 | COC(=O)c1sccc1NC(=O)c1ccc(C)o1 | 19.2% (inactive) | –
9 | O=C(Nc1ccc(Cl)cc1)Nc1nnc(-c2ccncc2)s1 | 14.4% (inactive) | –
10 | COc1ccc(N2CSC3=C(C#N)C(c4cc(OC)ccc4OC)CC(=O)N3C2)c(OC)c1 (centres undefined) | 69.2% (active) | –
11 | CS(=O)(=O)C1=NSC2=NC(=O)/C(=C\c3cccn3-c3ccc(Cl)cc3)C(=N)N21 | 24.5% (inactive) | –
12 | CC(NC(=O)C1CCCN(C(=O)N(C)C)C1)c1ccccc1 (centres undefined) | 0.8% (inactive) | –
13 | O=C(CN1C(=O)C2CCCCC2C1=O)N1CCN(c2ncccn2)CC1 (centres undefined) | 10.4% (inactive) | –
14 | COc1ccccc1-c1cc(C(=O)Nc2cc(C)n(Cc3ccc(Cl)cc3)n2)no1 | 7.9% (inactive) | –
15 | CCOC(=O)C1=C(Cc2ccc(F)cc2)C(=O)c2ccccc2C1=O | 76% (inactive) | 27.8%
16 | Cc1cc(C)c(NC(=O)CN2CCN(c3ccccn3)CC2)c(C)c1 | -1.2% (inactive) | –
17 | CC(=O)Nc1ccc(/C=N/Nc2ccc(C(=O)c3c(C)cc4ccccn34)cc2[N+](=O)[O-])cc1 | 50.4% (inactive) | 29.6%
18 | Cc1ccc2[nH]c(=O)c(C(c3nnnn3CC3CCCO3)N3CCCc4ccccc43)cc2c1 (centres undefined) | 94.9% (inactive) | 12.5%
19 | CS(=O)(=O)C1=NSC2=NC(=O)/C(=C\c3cccn3-c3ccccc3Cl)C(=N)N21 | 68.7% (active) | –
20 | CN1CCN(C(CC(=O)Nc2cccc(O)c2)C(=O)O)CC1 (centres undefined) | 0.5% (inactive) | –
21 | CCCNC(=O)OC[C@H]1O[C@H](CCO/N=C/c2ccc(C(=O)N3[C@H](c4ccc(C)cc4)[C@@H](C)CC[C@H]3C(=O)OC)cc2)C=C[C@@H]1Oc1ccc(OC)cc1 | 6.9% (inactive) | –
22 | Cc1ccc(C(=O)N/N=C/c2c(O)ccc3ccccc23)cn1 | 14.1% (inactive) | –
23 | CCCCCC(=O)N(O)C1CC(=O)N(c2ccccc2)C1=O (centres undefined) | 44.4% (inactive) | –
24 | CCN=C1NN=C(c2cc(C)n(Cc3ccco3)c2C)CS1 | 57.5% (active) | –

Row | Structure (SMILES) | inhibition | inhibition [1]
25 | CCn1ncc(-c2ccnc3cc(C(=O)O)nn23)c1C | 67.9% (active) | –
26 | COc1cccc(NC(=O)c2ccco2)c1 | 3.2% (inactive) | –
27 | CCOC(=O)/C(C#N)=C1/C=Nc2ccccc2N1 | 14.4% (inactive) | –
28 | O=c1cc(/N=C/c2coc3c(ccc4ccccc43)c2=O)[nH]c(=S)[nH]1 | 52.9% (active) | –
29 | O=C(Nc1ncc2c(n1)CC(c1ccco1)CC2=O)c1ccccc1 (centres undefined) | 33.5% (inactive) | –
30 | CCOC(=O)c1sc(NC(=O)CCCCCN2C(=O)c3cccc4cccc(c34)C2=O)nc1C | 52.5% (active) | –
31 | O=c1cc(O)c2sc(Nc3ccc(Cl)c(F)c3)nc2[nH]1 | 66.1% (inactive) | 31.6%
32 | Cc1cc2cc(C(c3nnnn3CC3CCCO3)N3CCCc4ccccc43)c(=O)[nH]c2cc1C (centres undefined) | 70% (active) | –
33 | Cc1ccccc1C(=O)NC(C(N)=O)P(=O)(OC(C)C)OC(C)C (centres undefined) | -2.5% (inactive) | –
34 | Cc1c(CC(=O)NCC(=O)NCC(=O)O)c(=O)oc2cc3c(cc12)CCC(C)(C)O3 | 16.3% (inactive) | –
35 | O=C(/C=C\c1ccco1)c1ccc(NC(=O)c2ccco2)cc1 | 68.1% (inactive) | 4%
36 | Cc1cccc(C)c1NCc1n[nH]c(=S)n1-c1ccccc1 | -8.3% (inactive) | –
37 | COCCCNC(=O)Cn1nnc(-c2ccc(NC(=O)c3ccc(F)cc3)cc2)n1 | 25.2% (inactive) | –
38 | Cc1ccc(/C=C(\CCC(=O)O)c2nc3ccccc3s2)cc1[N+](=O)[O-] | 7% (inactive) | –
39 | CCOc1cc(C2CC(=O)NC(SCC)=C2C#N)ccc1O (centres undefined) | 5.2% (inactive) | –
40 | CCOc1ccc(N(CC(=O)NCc2ccco2)S(C)(=O)=O)cc1 | 13.2% (inactive) | –
41 | N=C1S/C(=C\c2ccco2)C(=O)N1c1ccc2c(c1)OCO2 | 56% (active) | –
42 | CCn1cc(C(=O)O)c(=O)c2cc(F)c(N/N=C/c3ccccc3)cc21 | 6.4% (inactive) | –
43 | O=C(O)CC(C(=O)O)N1C(=O)/C(=C/C=C/c2ccco2)SC1=S (centres undefined) | 27.4% (inactive) | –
44 | O=C(Nc1ccccc1C(=O)O)c1ccc2c(c1)C(=O)N(c1cccc([N+](=O)[O-])c1)C2=O | 11.2% (inactive) | –
45 | Cc1ccc(OCC(=O)N/N=C/C=C/c2ccco2)cc1 | 53.6% (inactive) | 27.1%
46 | O=C(Nc1cccc(S(=O)(=O)N2CCOCC2)c1)c1c2c(nc3ccccc13)CCC2 | 56% (active) | –
47 | O=C(N/N=C/c1ccc([N+](=O)[O-])o1)c1cc(-c2ccc(-c3ccccc3)cc2)nc2ccccc12 | 59.1% (active) | –
48 | O=c1oc2c(CN3CCN(CCO)CC3)c(O)ccc2cc1-c1ccccn1 | 30.4% (inactive) | –

Row | Structure (SMILES) | inhibition | inhibition [1]
49 | Cc1ccc(N=C2CSC(=O)N2)cc1 | -2.7% (inactive) | –
50 | Cc1ccc(OCC(=O)N/N=C/C=C/c2ccco2)cc1C | 55.3% (active) | –
51 | CCOC(=O)C1=C(Cc2ccc(Cl)cc2)C(=O)c2ccccc2C1=O | 66.8% (inactive) | 19.3%
52 | O=C(N/N=C/c1ccc([N+](=O)[O-])cc1)c1cc(C2CC2)[nH]n1 | -0.6% (inactive) | –
53 | CCOC(=O)/C(C#N)=C/c1cccc(F)c1 | 15.3% (inactive) | –
54 | COc1ccccc1CNC(=O)c1ccc(Br)o1 | -2% (inactive) | –
55 | Cc1[nH]n(-c2ccccc2)c(=S)c1C=Nc1cccc([N+](=O)[O-])c1 | 34.3% (inactive) | –
56 | CCc1ccc2[nH]c(C(=O)Nc3ccc(Br)c(C)n3)cc2c1 | 5.3% (inactive) | –
57 | COCCn1c(SCC(=O)Nc2ccc(F)cc2)nc2ccccc2c1=O | 6.9% (inactive) | –
58 | COc1cccc(NC(=O)c2ccc(-c3ccccc3[N+](=O)[O-])o2)c1 | 52.1% (inactive) | 1.4%
59 | COc1ccc(/C=C2\SC(N3CCCCC3)=NC2=O)cc1 | 3.8% (inactive) | –
60 | Cc1nsc(Nc2ccccc2)c1C#N | 36.6% (inactive) | –
61 | COc1ccc(C(=O)/C=C/C(=O)N(CC(=O)NC2CCCCC2)Cc2ccccc2)c(O)c1 | 64.1% (active) | –
62 | O=C(/C=C/c1ccc(Cl)cc1)N(Cc1ccccc1)c1ccccn1 | 22.8% (inactive) | –
63 | O=S(=O)(Nc1cc(Sc2cccc3cccnc23)c(O)c2ccccc12)c1ccc(F)cc1 | -17% (inactive) | –
64 | O=C(O)Cn1c(O)c(C=Nc2ccccc2)sc1=S | -17.7% (inactive) and -1.2% (inactive) | –
65 | Cn1c(/C=C/c2cccc([N+](=O)[O-])c2)nc2ccccc2c1=O | -20.2% (inactive) | –
66 | Cc1nc(C)c(C(=O)Nc2ncc([N+](=O)[O-])s2)o1 | 33.7% (inactive) | –
67 | Cc1ccc(NC2SC(=O)N(CC(=O)O)C2=O)cc1 (centres undefined) | -7.4% (inactive) | –
68 | CCOc1cccc2sc(Nc3nc4ccc(NC(C)=O)cc4s3)nc12 | 28.4% (inactive) | –
69 | C=CCn1c(SCC(=O)NCC2CCCO2)nc2scc(-c3ccco3)c2c1=O (centres undefined) | 33% (inactive) | –
70 | COc1ccccc1S(=O)(=O)Cc1ccc(C(=O)N2CCCC2)o1 | 0.3% (inactive) | –
71 | OCCN(CCO)c1ncnc2c1sc1nc(N3CCOCC3)c3c(c12)CCCC3 | 16.9% (inactive) | –
72 | CCOc1ccc(C(=O)NCC(=O)OCC(=O)c2ccc3c(c2)-c2ccccc2C3)cc1 | 18.8% (inactive) | –

Row | Structure (SMILES) | inhibition | inhibition [1]
73 | CCc1nnc(NS(=O)(=O)c2ccc(NCc3cc(Br)ccc3O)cc2)s1 | -6.2% (inactive) | –
74 | Cc1ccc(-c2cc(-c3ccco3)c3c(N)c(C(=O)NN)oc3n2)cc1 | 55.5% (inactive) | 31.3%
75 | CCc1ccc(OCC(=O)NC(NC(=S)Nc2ccccc2C)C(Cl)(Cl)Cl)cc1 (centres undefined) | -12.1% (inactive) | –
76 | COc1cccc(NS(=O)(=O)c2ccc3c(c2)C2C=CCC2C(c2ccc(C(=O)O)cc2)N3)c1 (centres undefined) | 56.4% (active) | 55%
77 | COc1ccc(N2CCN(C(=O)c3ccc4c(=O)n5c(nc4c3)CCCCC5)CC2)cc1 | -6.5% (inactive) | –
78 | Cc1ccc2cc(CN(C(=O)c3cccs3)c3ccccc3)c(=O)[nH]c2c1 | 4.6% (inactive) | –
79 | O=C1OC(c2ccc(F)cc2)=C/C1=C\c1ccc(O)cc1 | -0.4% (inactive) | –
80 | COc1ccccc1CNC(=O)/C=C/c1ccc(Br)o1 | 79.5% (active) | –
81 | O=P(c1ccccc1)(c1ccccc1)C(O)c1ccco1 (centres undefined) | -0.2% (inactive) | –
82 | O=C(NC1CC1)c1cc(-c2ccco2)nc2ccccc12 | 38.6% (inactive) | –
83 | Cc1onc(-c2ccccc2)c1C(=O)OCC(=O)NCc1ccc(F)cc1 | -0.7% (inactive) | –
84 | COc1ccc(C2C(Oc3ccccc3)C(=O)N2c2cc(C)ccc2C)cc1OC (centres undefined) | -3.8% (inactive) | –
85 | O=C1OC(c2ccc(F)cc2)=C/C1=C\c1ccc([N+](=O)[O-])o1 | 73% (active) | –
86 | Cc1ccc(N=CC=C2OC(C)(C)C(C)(C)O2)cc1 | 1.3% (inactive) | –
87 | COc1cc(N=c2ssnc2Cl)c(OC)cc1Cl | 46.5% (inactive) | –
88 | Cc1ccc(NC(=O)Cn2c(C)cc(C)c(C#N)c2=O)c(Cl)c1 | 2.7% (inactive) | –
89 | O=C(Nc1cccc(Cl)c1)Nc1nnc(-c2ccncc2)s1 | 56.2% (active) | –
90 | O=C(OC1CCCCC1)c1ccc2c(c1)C1C=CCC1C(C(=O)O)N2 (centres undefined) | 74.8% (active) | –
91 | CC(=O)Nc1ccc(C(=O)/C=C/c2ccco2)cc1 | 30.9% (inactive) | –
92 | O=C(c1ccco1)N1CCN(Cc2cccc3ccccc23)CC1 | 3.9% (inactive) | –
93 | COc1cc(C2Nc3cccc4cccc(c34)N2)ccc1OC(C)=O | 74.4% (inactive) | -13.1%
